Test in all cases: NCI-60 one-dose screen, 48 h (100 = growth as untreated, 0 = no growth, -100 = all killed)
In assay [1] the test system is HCT-15 colon. Conditions: 10 µM unless noted.
Assay [2] has as its system HT29 colon. Conditions: 10 µM unless noted.
The test system of assay [3] is SNB-75 CNS. Conditions: 10 µM unless noted.
For assay [4], the system named is SNB-19 CNS. Conditions: 10 µM unless noted.
Assay [5] has as its system U251 CNS. Conditions: 10 µM unless noted.
Assay [6] concerns PC-3 prostate. Conditions: 10 µM unless noted.
Assay [7] concerns SK-MEL-5 melanoma. Conditions: 10 µM unless noted.
The subject of assay [8] is UACC-62 melanoma. Conditions: 10 µM unless noted.
The test system of assay [9] is LOX IMVI melanoma. Conditions: 10 µM unless noted.
The test system of assay [10] is SK-MEL-28 melanoma. Conditions: 10 µM unless noted.
Assay [11] relates to SK-MEL-2 melanoma. Conditions: 10 µM unless noted.
Assay [12] concerns EKVX NSCLC. Conditions: 10 µM unless noted.
The subject of assay [13] is SN12C renal. Conditions: 10 µM unless noted.
The test system of assay [14] is UO-31 renal. Conditions: 10 µM unless noted.
The subject of assay [15] is TK-10 renal. Conditions: 10 µM unless noted.
Assay [16] has as its system ACHN renal. Conditions: 10 µM unless noted.
The test system of assay [17] is CAKI-1 renal. Conditions: 10 µM.
Assay [18] has as its system A498 renal. Conditions: 10 µM unless noted.
Assay [19] concerns CCRF-CEM leukemia. Conditions: 10 µM unless noted.
The subject of assay [20] is MOLT-4 leukemia. Conditions: 10 µM unless noted.

SMILES strings stand for the structures. Compounds without any hit were thinned out: in the full panel of roughly 83,000, 20% have a hit.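 Each cell line was grown in a 96-well plate and treated with one concentration of compound for 48 hours. Values below 10 were considered active.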 Values without a mark were called inactive. Active and inactive are the calls of the source.

With `COC(=O)[C@@]1(C)CC[C@]2(C)CC[C@]3(C)C(=CC(=O)[C@@H]4[C@@]5(C)Cc6c(n(CC#CCN7CCN(C)CC7)c7ccccc67)C(C)(C)[C@@H]5CC[C@]43C)[C@@H]2C1`, the growth in assay [1] is 2.6% (active); in assay [2], 14.4%; in assay [3], 100%; in [4], 54.3%; in assay [5], 57.5%; in assay [6], 62.1%. For the same compound, the growth in assay [7] is 87.2%; in [8] it was 97.7%; in assay [9], -91.6% (active); in [10], 105%; in [11], 101%; in assay [12], 92.4%. In addition, the growth is 73.5% in assay [13]; 65.7% in assay [14]; 119% in assay [15]; 89.4% in [16]; 64.7% in assay [17]; 112% in [18]. The growth is 48% in assay [19] and 16.9% in assay [20].
As for `COc1ccc(/C=N\NC(=O)c2ccc3nc(-c4ccc(Br)cc4)[nH]c3c2)cc1`, the growth in assay [1] was 48.1%; in assay [2], 17.5%; in [3], 46.1%; in assay [4] it was 19.2%; in assay [5], -51.5% (active); in assay [6], 20.8%. Moreover, the growth in [7] is 24.2%; in assay [8], 34.6%; in assay [9], -26% (active); in assay [10] it was 13.8%; in assay [11], 96.9%; in [12], 39.6%. Further, the growth in assay [13] was 17.1%; in assay [14], 75.9%; in assay [15], 51.6%; in assay [16], 35.1%; in [17] it was 35%; in assay [18], 82%. In addition, the figures for the growth in assay [19] and in assay [20] were 53.2% and 61.9%, respectively.
As to `COc1ccc(NC(=O)Cn2cc(CN3C(=O)c4ccc([N+](=O)[O-])cc4C3=O)nn2)cc1`, the growth is 98.2% in assay [1]; 109% in assay [2]; 73.9% in assay [3]; 93.6% in assay [4]; 100% in assay [5]; 98.6% in assay [6]. The growth is 102% in assay [7]; 91.3% in assay [8]; 97.7% in assay [9]; 110% in assay [10]; 112% in assay [11]; 105% in [12]. In addition, the growth in [13] is 99.7%; in assay [14], 88.1%; in [15] it was 103%; in assay [16], 104%; in [17] it was 87.7%; in assay [18] it was 88.2%. Besides, the growth in [19] is 109%; in assay [20], 101%.
Turning to `Clc1ccc(-c2nc3ccc(/C(=N\N=C\c4ccccc4)c4ccccc4)cc3[nH]2)cc1`, the growth in assay [1] is 72%; in assay [2], 71.7%; in assay [3], 113%; in assay [4], 93.8%; in assay [5], 88.4%; in [6] it was 62.2%. The growth in assay [7] was 86.7%; in assay [8] it was 88.8%; in assay [9], 84.6%; in [10] it was 90.6%; in assay [11] it was 96.1%; in [12], 93.4%. The growth in [13] is 93.4%; in assay [14], 83.3%; in [15] it was 95.9%; in assay [16] it was 92.1%; in assay [17] it was 77.2%; in assay [18] it was 65.7%. Besides, the growth in assay [19] is 71%; in assay [20], 59.3%.
As to `C#Cc1ccc(NC(=O)c2ccc(/C=C/C(=O)c3nccn3C)cc2)c(F)c1`, the growth is 7.76% (active) in assay [1]; 15.8% in [2]; 17.7% in assay [3]; 23% in assay [4]; 5.03% (active) in assay [5]; 29.9% in assay [6]. The growth in assay [7] was 60.5%; in [8] it was 29.9%; in assay [9] it was -60.8% (active); in [10] it was 84%; in [11], 103%; in [12] it was 36%. Moreover, the growth in assay [13] is 16.3%; in [14], 41.8%; in assay [15], 89.4%; in assay [16], 37.7%; in assay [17], 37.3%; in [18] it was 78.7%. Besides, the values for the growth in assay [19] and in assay [20] were 7.54% (active) and 16.2%, respectively.
As to `Cc1[nH]nc2ccc(-c3nc4cnc(N5CCN(C)CC5)cn4c3Nc3ccc(F)cc3Br)cc12`, the growth in assay [1] is 27.8%; in assay [2], 4.1% (active); in assay [3], 82.7%; in assay [4], 45.4%; in assay [5] it was 14.4%; in assay [6] it was 47.6%. For the same compound, the growth was 75.4% in [7]; 17.9% in [8]; -10.4% (active) in assay [9]; 62.8% in assay [10]; 91.1% in assay [11]; 86.1% in assay [12]. Also, the growth in [13] was 29.9%; in assay [14], 50.4%; in [15], 65%; in assay [16] it was 48.3%; in assay [17], 21%; in [18], 82.3%. The growth is 3.21% (active) in assay [19] and 39.4% in [20].
In the case of `O=C1c2c(c3c4cc(O)ccc4oc3c3[nH]c4ccccc4c23)C(=O)N1O`, the growth in assay [1] was 15.2%; in [2], -64.6% (active); in [3], -8.52% (active); in assay [4] it was 16.4%; in assay [5] it was -3.58% (active); in assay [6], 12.8%. Also, the growth was -76.1% (active) in assay [7]; -53.6% (active) in [8]; -67.8% (active) in [9]; 19.4% in assay [10]; -71.6% (active) in [11]; 66.6% in assay [12]. Also, the growth in assay [13] was 17.1%; in assay [14], -40.1% (active); in assay [15] it was 31.1%; in assay [16], -5.43% (active); in [17], -16.5% (active); in assay [18], -9.95% (active). Besides, the growth in assay [19] is 1.62% (active); in assay [20] it was 4.76% (active).
`Cc1ccc(-c2cc(-c3cccc4ccccc34)n3c(n2)nc2ccccc23)cc1`: the growth is 48% in [1]; 73.4% in assay [2]; 46.8% in assay [3]; 53.5% in assay [4]; 48.9% in [5]; 60.3% in [6]. The growth in assay [7] was 40.9%; in assay [8], 43.5%; in [9], 56.6%; in assay [10], 77%; in assay [11] it was 105%; in [12], 78.7%. Also, the growth in assay [13] is 61.2%; in assay [14], 37.9%; in assay [15], 69.1%; in assay [16], 24.8%; in assay [17] it was 23.1%; in assay [18], 52.5%. For the same compound, the growth in assay [19] is 37.5%; in assay [20] it was 4.63% (active).

The record behind these values is PubChem BioAssay (NCI).
